The list is not random: actives were taken first. Their share in the collection is about 3.5%.
FAK inh = blocks human focal adhesion kinase activity | biochemical FAK kinase activity assay | inhibition, %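 (tested at 7 µM)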 | 97,000 compounds, 0.84% hits | AID 727; in the data active means inhibition above about 19%;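 further: 0% = DMSO and 100% = reference compound high control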
ERa SRC1 pot = enhances coactivator binding to human estrogen receptor alpha. P03372. TR-FRET ERalpha-LBD/SRC-Cy5 coactivator binding, 2 h; 100 = basal binding, no effect. coactivator binding (% of control), % at 25.6 µM. 86,000 compounds, 1.3% hits. AID 639; in the data active means activity above about 200%;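 further: binding measured in presence of low estradiol as agonist stimulus; 0% = peptide alone without receptor and 100% = receptor with peptide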
ERb coact inh = ER-beta (human) coactivator binding inhibition; 86,000 compounds, 1.3% hits; inhibition, % at 25.6 µM; Q92731; TR-FRET ER-beta LBD / SRC1-Cy5 peptide binding; receptor agonist-loaded with 1 µM estradiol;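 active means compounds whose percent inhibition of the receptor-coactivator binding signal exceeds about 50% in the single-dose screen, limit read from the data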;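 further: 0% = receptor plus peptide wells without compound and 100% = peptide-only wells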
ERa SRC1 inh = blocks coactivator binding to human estrogen receptor alpha; 86,000 compounds, 1.7% hits; AID 629; inhibition, % at 25.6 µM; P03372; TR-FRET ER-alpha LBD / SRC-1 peptide, estradiol-bound; in the data active means inhibition above about 50%;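 further: 0% = receptor plus peptide control and 100% = peptide only without receptor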
Mac1 fbg enh = CD11b/CD18-fibrinogen binding enhancement; P05107+P11215; K562 CD11b/CD18 adhesion to fibrinogen, ATPlite luminescence; activation, % at 10 µM; 93,000 compounds, 0.07% hits;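 active means 10 µM primary screen giving 50% or more activity, confirmed by 40% or more on retest at that dose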
Mac1 fbg inh = blocks human CD11b/CD18 adhesion to fibrinogen; inhibition, % at 10 µM; K562 CD11b/CD18 adhesion to fibrinogen, ATPlite luminescence; Mn2+ added to activate the integrin; P05107+P11215; 93,000 compounds, 0.54% hits;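 active means primary inhibition of 50% or more at 10 µM, then 40% or more on retest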
* = called active by the depositor; x = no result given; [ ] = another dose, or the depositor's remark.

SMILES	FAK inh	ERa SRC1 pot	ERb coact inh	ERa SRC1 inh	Mac1 fbg enh	Mac1 fbg inh
O=C(O)C1CCCCC1C(=O)Nc1ccc(F)cc1F (stereo not given)	-7	107	2	9	3	-3
CC1(C)Cc2c(c(-c3ccco3)[nH]c(=O)c2C#N)CS1	x	112	62*[fluorescence artefact?]	-12	x	x
O=C(NC1CCN(Cc2ccccc2)CC1)C1CCCN(c2nnc(-n3cccc3)s2)C1 (stereo not given)	x	122	5	18	3	0
CC1=CC(C)(C)N(S(=O)(=O)c2ccc(F)cc2)c2ccc(C)cc21	4	92	-6	2	-3	36
O=C(O)c1ccc(Cl)c2c1C1C=CCC1C(c1ccccn1)N2 (stereo not given)	13	15	87*[fluorescence artefact?]	65*[fluorescence artefact?]	-6	15
CCOC(=O)c1[nH]c(C)c(/C(O)=C2\C(=O)C(=O)N(CCN(C)C)C2c2cccc(OC)c2OC)c1C (stereo not given)	-2	599*[fluorescence artefact?]	-9	-2	-2	56
NC(=O)[C@H](Cc1cc2ccccc2s1)NC(=O)[C@@H]1CC2(CC(c3cccc(NC(=O)[C@@H]4CCC(=O)N4)c3)=NO2)CN1C(=O)/C=C/c1c(F)cccc1Cl (stereo not given in full)	-1	x	x	x	148*	1
CCOC(=O)CC(=O)CSC1=C(C#N)C(c2ccccc2OC)CC(=O)N1 (stereo not given)	2	110	4	6	0	-9
CCc1cccc2c(C(=O)Cn3nnc(-c4ccc(OC)c(OC)c4)n3)c[nH]c12	1	103	27	62*	4	-36
CC(C)CNC(=O)c1cccc(NC(=O)c2ccc(NC(=O)c3ccco3)cc2)c1	9	230*[fluorescence artefact?]	21	38	0	-12
COc1ccc(NS(=O)(=O)c2ccc(-n3nnc4ccccc43)c([N+](=O)[O-])c2)cc1	6	108	-1	6	0	7
COC(=O)c1ccc(Oc2nc(C(N)=O)cc(-c3ccccc3)n2)cc1	2	264*[fluorescence artefact?]	20	47	-6	4
O=C(Nc1ccc(N2CCOCC2)cc1)c1ccc2nc(-c3ccco3)c(-c3ccco3)nc2c1	8	42	50*[fluorescence artefact?]	80*[fluorescence artefact?]	103	-10
Nc1cc(-c2nn[nH]n2)ccc1F	4	59	60*[fluorescence artefact?]	43	0	-2
COc1ccc(-n2c(C)cc(C(=O)COC(=O)Cn3cnc4ccccc43)c2C)cc1	-5	98	14	0	-9	97*
O=c1c2ccccc2nc(SCc2nc3ccccc3s2)n1Cc1ccco1	-4	162	2	3	2	17
c1cc(-c2nc3ccccc3o2)nc(-c2nc3ccccc3o2)c1	x	248*	29	12	x	x
Cc1ccc(C(=O)Nc2ccc(O)c(C(=O)O)c2)o1	0	61	44	25	-6	-7
O=S(=O)(Nc1ncnc2sc3c(c12)CCC3)c1ccc2ccccc2c1	-2	59	53*	38	-3	32
Cc1nc(NCc2ccc3c(c2)OCO3)c2nnn(Cc3ccccc3)c2n1	x	154	27	63*[fluorescence artefact?]	-1	-14
Cc1ccc(-c2onc3ccc(C4(C)OCCO4)cc23)cc1	0	103	-8	-8	-3	-4
COc1cc2c(C(=O)NCc3ccccn3)cn(C)c(=O)c2cc1OC	8	102	-25	-23	-2	6
CN=C1SC(CC(=O)Nc2ccc(C(C)=O)cc2)C(=O)N1C (stereo not given)	2	52	71*	79*	x	x
COC(=O)CSc1nc2cc3c(cc2cc1C#N)OCO3	-32	284*[fluorescence artefact?]	16	30	-1	-6
CN1c2ccccc2C(O)=C(C(=S)Nc2ccccc2)S1(=O)=O	-1	x	x	x	-3	7
SMILES	FAK inh	ERa SRC1 pot	ERb coact inh	ERa SRC1 inh	Mac1 fbg enh	Mac1 fbg inh
COC(=O)c1ccc(Cn2nc(C)c(Br)c2C)cc1	5	102	66*[fluorescence artefact?]	-5	-3	-11
O=C1NCCCC2c3cc(O)c4ccccc4c3OC12N1CCCCC1 (stereo not given)	17	37	55*	43	-2	-10
COC(=O)C(C)Sc1nc(-c2ccc(OC)cc2)nc2c1c(=O)n(C)c(=O)n2C (stereo not given)	0	114	-10	-23	x	x
c1ccc(Cc2nnc3sc(C4COc5ccccc5O4)nn23)cc1 (stereo not given)	2	x	x	x	x	x
Cc1ccc(-c2csc(NC(=O)c3ccno3)n2)cc1	1	29	75*	73*	6	-19
O=C(c1cccn2c(=O)c3ccc(Cl)cc3nc12)N1CCN(Cc2ccc3c(c2)OCO3)CC1	1	104	6	8	3	-3
Cc1ccccc1NC(=O)CSc1nc(N)c(C#N)c(-c2cccs2)c1C#N	-24	319*[fluorescence artefact?]	51*[fluorescence artefact?]	29	25	-10
O=C(Nc1ccc(-n2nncc2-c2ccco2)cc1)c1cccc(F)c1	-3	99	17	16	1	-32
CCOc1nc(C)ccc1-c1noc(-c2ccncc2)n1	0	233*[fluorescence artefact?]	-2	-6	x	x

Assay outcomes: PubChem, several laboratories
